Reference: PubChem BioAssay AID463190 (Sanford-Burnham Center for Chemical Genomics, 2010)
Among all 330,000 compounds or so, about 7,300 (2.2%) were called active.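 The calls were made as follows: active = inhibition of at least 40%; inactive = the rest.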 The sample as a whole holds a higher share of actives than the screen did.

Assay: growth inhibitors of tim10-1 mutant yeast, primary screen, luminescence, uHTS (AID 463190);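 also: mutant grown at 25 °C; 0% = DMSO wells with yeast and 100% = wells holding no yeast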
Conditions: S. cerevisiae tim10-1 ts strain growth, BacTiter-Glo, 24 h; at 20 µM; stronger effect = higher value

inhibition, inactive:
Cc1ccc(S(=O)(=O)n2nc(OC(=O)C(C)(C)C)cc2N)cc1 25.5%, Clc1ccc(Cl)c(Oc2ccc(Oc3nc(Cl)ccc3Cl)cc2)n1 9.8%, O=c1oc(-c2ccccc2NS(=O)(=O)c2ccc(Cl)cc2)nc2ccccc12 39.6%, COC(C[C@H](O)CC(=O)[C@@H](C)OCc1ccccc1)OC 7.97%, O=C(CCc1ccccc1)NNC(=O)COc1ccc(Cl)cc1 0.762%, O=C(COC(=O)Cc1ccc([N+](=O)[O-])cc1)NC1CCCCCC1 13.1%, Cc1ccnc(N2CCN(C(=O)CSc3nc4ccccc4nc3N3CCCCC3)CC2)c1 2.78%, CCOC(=O)C(Cc1ccccc1)NC(=O)CCC(=O)c1ccc(OC)cc1 (stereo not given) 23.1%, CCO[C@H]1OC(C(=O)N2CCN(Cc3ccccc3)CC2)=C[C@@H](c2cn(C(C)=O)c3ccccc23)[C@@H]1CCCO 15%, CCc1ccc(S(=O)(=O)N/N=C\c2ccc([N+](=O)[O-])o2)cc1 30.4%, O=C(Cc1ccccc1)NC(=S)Nc1ccc(N2CCCCC2)cc1 38.6%, COC(=O)C1(CCSC)NC(c2ccc(OC)cc2OC)C2C(=O)N(c3cccc(C(C)=O)c3)C(=O)C21 (stereo not given) 8.92%, COc1ccc(C)cc1Nc1n[n+](-c2ccccc2)c(-c2cccc(Cl)c2Cl)s1 22.9%, CC(=O)c1cc2c(cc1NC(=O)Cn1nc(-c3ccc(F)cc3)ccc1=O)OCO2 16.5%, Cc1ccc(SCC2=NNC(=O)C2)cc1 33.5%, Cc1ccccc1Nc1nc(-c2cccnc2)cs1 -3.25%, COc1ccc(NC(=O)CN(C)C(=O)CNC(=O)C2CCCCC2)cc1 3.37%, C=CCC1(CC=C)CCCN1C(=O)CC1C(=O)NCCN1Cc1ccccc1OC (stereo not given) 7.02%, CCN(CC)C(=O)c1sc2nc(-c3ccccc3)ccc2c1N 21%, CCC(=O)c1cn(CCOc2ccccc2OC)c2ccccc12 4.25%, COC(=O)[C@H](C(C)C)n1c(C)c(C(C)=O)c(C(C)=O)c1C 0.67%

inhibition, active:
NS(=O)(=O)c1ccc(NC(=S)Nc2ccc(Br)c(Cl)c2)cc1 55.7%, O=[N+]([O-])c1ccc(C=Nc2ccc(Cl)cc2Cl)s1 77.7%, Cc1nonc1C(=O)N/N=C/c1ccc(O)cc1 51.4%, CCCCC(O)(CCCC)C(=O)NN(C(=O)CCl)c1ccccc1 49.5%
